Data from PubChem BioAssay.

Tested on: not listed separately
Experiment: small-molecule microarray binders of probe aNog, primary screen, biochemical, biotinylated probe, 635/667 nm fluorescence (AID 1115);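 further: probe is biotinylated aNog protein used at 0.15 µg/mL for 1 h at 4 C; z-score combines 667 nm fluorescence of each spot with its signal to noise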
Details: higher = more signal
For COc1cccc(C(=O)O[C@H]2CC[C@]3(C)C4=C(CCC3C2(C)C)[C@]2(C)CC[C@H]([C@H](C)CCCC(C)C)[C@@]2(C)CC4)c1 (stereo not given in full), the composite z-score was -0.0689.
With COc1ccc(C(=O)Nc2cccc(CN3C(=O)[C@@]4(O[C@@H](CCn5cc(CCO)nn5)[C@H]([Si](C)(C)c5ccc(OC)cc5)[C@H]4C)c4ccccc43)c2)cc1 the composite z-score was 0.153.
In the case of O=C1N(CCS(=O)(=O)c2ccccc2)Cc2ccccc2C[C@]12N=C(c1ccc(OCCCO)cc1)O[C@@H]2c1ccccc1, the composite z-score is reported as 1.21.

Molecular target: Torsin-1A-interacting protein 1 (Homo sapiens) (UniProt Q5JTV8)
Sequence (Q5JTV8 whole entry, looked up): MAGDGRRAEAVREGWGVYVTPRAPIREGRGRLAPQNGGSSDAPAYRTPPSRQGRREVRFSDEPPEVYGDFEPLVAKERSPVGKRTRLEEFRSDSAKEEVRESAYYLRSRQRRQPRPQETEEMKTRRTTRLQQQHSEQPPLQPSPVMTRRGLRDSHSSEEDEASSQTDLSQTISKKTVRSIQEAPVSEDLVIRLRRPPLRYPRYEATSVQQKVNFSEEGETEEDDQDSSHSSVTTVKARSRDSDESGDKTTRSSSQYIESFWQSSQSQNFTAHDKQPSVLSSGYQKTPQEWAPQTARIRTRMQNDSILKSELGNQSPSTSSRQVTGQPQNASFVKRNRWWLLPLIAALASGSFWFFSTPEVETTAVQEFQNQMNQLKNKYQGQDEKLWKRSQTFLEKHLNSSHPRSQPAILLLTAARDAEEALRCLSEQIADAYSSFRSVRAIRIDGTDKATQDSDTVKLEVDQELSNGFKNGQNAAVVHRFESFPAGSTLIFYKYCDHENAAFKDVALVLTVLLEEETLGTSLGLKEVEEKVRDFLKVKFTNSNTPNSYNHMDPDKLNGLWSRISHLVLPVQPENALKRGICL
Experiment: LAP1 binders from COS7 cell lysate, primary screen, small-molecule microarray, 635/667 nm fluorescence (AID 1116)
Details: COS7-hLAP1 lysate binding, 635 nm fluorescence, higher = more signal
With CC(C)c1ccc(NN2C(C(O)c3ccc(N(C)C)cc3)C=CC3C(=O)N(c4ccccc4)C(=O)C32)cc1 (stereo not given) the composite z-score was 0.488.
Work on CC(C)NC(=O)[C@@H]1c2ccccc2C(=O)N(Cc2ccccc2)[C@H]1c1ccc(CO)cc1 yielded a composite z-score of 1.57.
CCOC(=O)C[C@H]1[C@H](OC(=O)c2ccccc2-c2ccccc2)[C@@H](NC(=O)Cc2ccc(OC)cc2)c2cc(OCCCO)ccc2N1C(=O)c1ccccc1 showed a composite z-score of 0.246.
In the case of Cc1ccc(S[C@]2(C(=O)O)CC(=O)N(C3Cc4ccccc4C3)[C@@H]2c2ccc(CO)cc2I)cc1, the composite z-score is reported as 0.365.
With CC(C)(C)OC(=O)CC[C@@]1(C(=O)NCCN2CCOCC2)N=C(c2ccc(OCCCO)cc2)O[C@@H]1c1ccccc1 the composite z-score was 0.414.
With CCCN1C(=O)[C@@]2(CCC(=O)OC(C)(C)C)N=C(c3ccc(OCCCO)cc3)O[C@H]2c2ccccc21 the composite z-score was 0.816.
Work on COCCOC(=O)N1C(=O)[C@@]2(c3cc(C#CCC(C(=O)OC)C(=O)OC)ccc31)[C@H](c1ccc(O)cc1)N1[C@H](c3ccccc3)[C@H](c3ccccc3)OC(=O)[C@H]1[C@@H]2C(N)=O yielded a composite z-score of 1.03.
